Assay results from PubChem BioAssay AID493152 (Sanford-Burnham Center for Chemical Genomics, 2011).
The list shows a part of the results. Active and inactive are the calls of the source.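 Rule for the calls: active = inhibition reaching a set limit in any replicate at 20 µM, the limit being 80% of the first screen's; inactive = the rest.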

target: DNA dC->dU-editing enzyme APOBEC-3G (Homo sapiens) (UniProt Q9HC16); experiment: human A3G ssDNA deamination inhibition, hit confirmation – biochemical, fluorescence, single-stranded DNA substrate, single concentration (AID 493152); conditions: recombinant A3G ssDNA deaminase, UDG/FAM-TAMRA fluorescence; at 20 µM; active compounds read high
Sequence (Q9HC16 whole entry, looked up): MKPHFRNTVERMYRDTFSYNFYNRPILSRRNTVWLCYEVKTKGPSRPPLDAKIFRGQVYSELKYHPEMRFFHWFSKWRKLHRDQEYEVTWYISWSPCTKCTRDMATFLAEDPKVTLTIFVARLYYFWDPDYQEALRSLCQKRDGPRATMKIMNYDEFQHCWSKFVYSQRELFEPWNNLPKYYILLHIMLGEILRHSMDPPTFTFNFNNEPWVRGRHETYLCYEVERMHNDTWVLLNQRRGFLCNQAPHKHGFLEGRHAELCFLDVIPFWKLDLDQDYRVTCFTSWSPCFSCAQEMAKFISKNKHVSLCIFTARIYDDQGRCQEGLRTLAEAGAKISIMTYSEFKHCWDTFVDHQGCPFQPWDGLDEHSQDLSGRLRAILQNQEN

SMILES | inhibition
Cn1c2ccccc2c(=O)c2c(=O)n(Cc3ccco3)c(COc3ccccc3)nc21 | 22% (inactive)
O=c1[nH]c2ccccc2n2c(-c3ccccc3)nnc12 | 26% (active)
S=c1[nH]nc(-c2ccncc2)n1/N=C/c1ccccc1Cl | 95.7% (active)
S=c1[nH]nc(-c2ccc(Cl)cc2)n1CC1CCCO1 (centres undefined) | 55.9% (active)
O=C(Cn1cnc([N+](=O)[O-])n1)NCCc1ccccc1 | 11.3% (active)
COc1cccc(C(=O)CC(=O)C(=O)Nc2ccc([N+](=O)[O-])cc2C)c1 | 2.17% (inactive)
COCc1c(N)c(C)nc(Cl)c1C#N | 84.5% (active)
Cc1cc(-c2n[nH]c(=S)n2/N=C/c2ccco2)n[nH]1 | 58.5% (active)
S=c1[nH]nc(NCCc2ccccc2)s1 | 81.5% (active)
Cc1noc(C)c1CSc1nc2cc(S(=O)(=O)N3CCOCC3)ccc2o1 | 71.6% (active)
S=c1[nH]nc(-c2ccco2)n1/N=C/c1ccccc1 | -3.73% (active)
O=C1C=CC(=O)N1c1ccc(N2CCCCC2)cc1 | 91% (active)
CCOc1ccc(NC(=O)c2ccc(NC(=O)COC(=O)c3ccc(NC(=O)CC#N)cc3)cc2)cc1 | 51.5% (active)
Cc1ccnc(-n2sc3ccccc3c2=O)n1 | 55.1% (active)
Fc1ccccc1/C=N/n1c(-c2cccnc2)n[nH]c1=S | 84.9% (active)
Cc1ccc(S(=O)(=O)N(C)CC(=O)NCCc2c[nH]c3ccccc23)cc1 | 4.16% (inactive)
Cc1n[nH]c(=S)n1/N=C/c1ccc(Br)o1 | 80.4% (active)
COc1ccccc1-n1c(-c2cc(-c3ccco3)[nH]n2)n[nH]c1=S | 50.2% (active)
CCOc1ccc(NC(=O)Nc2cc(C)on2)cc1 | 0.05% (inactive)
CCn1c(CN2C(=O)CSc3ccccc32)n[nH]c1=S | 23.9% (inactive)
S=c1[nH]nc2c3c4c(sc3ncn12)CCCC4 | 80% (active)
CCC(CC)c1nnc(NC(=O)C2CCN(C(=O)c3ccco3)CC2)s1 | 24.5% (active)
Cc1nc2scc(-c3cccs3)c2c(=O)n1N | 0.32% (inactive)
COc1ccc(OCc2n[nH]c(=S)n2N)cc1 | 56.2% (active)
